# Experimental data from PubChem BioAssay AID624173 (National Center for Advancing Translational Sciences (NCATS), 2012).
# Screen size: about 410,000 compounds; about 490 (0.12%) were called active. About 1% were inconclusive and are not listed. Calls follow the shape of the dose curve; as a rule, active = well fitted inhibition curve with a large enough effect; inconclusive = small, poorly fitted or top-dose-only effect; inactive = flat fitted curve, though single readings scatter. The list comes from a sample in which actives are over-represented; it also holds similar structures and randomly drawn compounds. A call without a number means that no potency is given here.
# Molecular target: pyruvate kinase (Trypanosoma brucei) (UniProt Q57TT1)
# Test: qHTS of Trypanosoma Brucei Inhibitors
# Settings: TbPYK enzyme, Kinase-Glo Plus ATP luminescence, 45 min; series mostly up to 76.8 µM
# Excerpt: Members of the Trypanosomatidae family of parasitic protozoans cause a spectrum of diseases throughout the tropical and subtropical world. Sleeping sickness, caused by two subspecies of Trypanosoma brucei, is endemic to areas of sub-Saharan Africa, while Chagas' disease, a manifestation of Trypanosoma cruzi infection, is prevalent throughout Central and South America. In addition, many species of Leishmania are responsible for a range of cutaneous and visceral diseases, causing ulcers, destructive lesions and kalaazar, a lethal infection of the viscera. These diseases cause severe public health and economic burdens on populations that are often already caught in a tragic cycle of poverty, poor nutrition and disease. Collectively, parasites of the trypanosomatid family infect 30 million people worldwide (~500 million live in endemic areas), and account for ~130K deaths annually. Existing treatments have developed little in the past 50 years, and suffer from toxicity, poor efficacy and resistance; the goal of this project is to develop lead drugs that will be suitable for entry into pre-clinical trials.
# Glycolysis in axenically cultured T. cruzi, representing the intracellular pathogenic stage, is also essential for these parasites. {Engel, 1987} This project aims to discover and optimize selective inhibitors of the glycolytic enzyme pyruvate kinase (PYK) from Trypanosoma brucei, the parasite that causes sleeping sickness. […] Trypanosomatid PYKs show significant differences from their human counterparts including only 47-50% sequence identity and different allosteric and activation properties.{Callens, 1992} To this end, a qHTS was done against the MLSMR to discover inhibitors.
# NIH Molecular Libraries Probe Production Network [MLPCN]
# NIH Chemical Genomics Center [NCGC]
# PI Name: Malcolm Walkinshaw, University of Edinburgh
# 2 uL of TbPYK/substrate buffer (columns 1-3, 5-48) are dispensed into Greiner white solid bottom 1536-well assay plates; column 4 receives only TEA buffer as 0x TbPYK controls. Compounds are then transferred via Kalypsys pin tool equipped with 1536-pin array (10 nL slotted pins, V&P Scientific, San Diego, CA). Following addition of compound, 2 uL of ADP (130 uM final concentration, all columns) is added to initiate the reaction. The plates are then incubated at room temperature for 45 minutes. Kinase-Glo Plus reagent is added (3 uL) and plates incubated for 10 minutes, before being transferred to a ViewLux high-throughput CCD imager (PerkinElmer) wherein single end-point measurements of luminescence are acquired using a clear filter. All reagents are diluted in an assay buffer consisting of 50 mM TEA (pH 7.2), 100 mM KCl, 10 mM MgCl2, 0.05% BSA and 0.01% Tween-20.
# All screening operations will be performed on a fully integrated robotic system (Kalypsys, San Diego, CA) containing one RX-130 and two RX-90 anthropomorphic robotic arms (Staeubli, Duncan, SC). Library plates will be screened starting from the lowest and proceeding to the highest concentration. Vehicle-only plates, with DMSO being pin-transferred to columns 5-48, will be inserted uniformly at the beginning and the end of each library in order to monitor and record any shifts in the background, which can be affected by reagent dispensers or loss in enzyme activity over time. Screening data will be corrected, normalized, and concentration-effect relationships will be derived by using publicly-available curve fitting algorithms developed in-house (http://ncgc.nih.gov/pub/openhts).
# Potency is read from the fitted curve at half-maximal effect.
row,Compound,Potency
1,CCC(C)C(N)C1=NC(C(=O)NC(CC(C)C)C(=O)NC(CCC(=O)O)C(=O)NC(C(=O)NCCCCC2NC(=O)C(CC(N)=O)NC(=O)C(CC(=O)O)NC(=O)C(Cc3cnc[nH]3)NC(=O)C(Cc3ccccc3)NC(=O)C(C(C)CC)NC(=O)C(CCCN)NC2=O)C(C)CC)CS1 (configuration not stated),inactive
2,CS(=O)(=O)N1CCC2(CC1)CN(Cc1cc(C(F)(F)F)cc(C(F)(F)F)c1)C2,inactive
3,CC(C)NC(=O)N1CC[C@@]2(CCCN(C(=O)c3ccco3)C2)C1,inactive
4,O=C(c1ccco1)N1CCC[C@@]2(CCN(c3ccccc3)C2)C1,inactive
5,Cc1ccc(S(=O)(=O)NC(=O)NN2C[C@H]3CCC[C@@H]3C2)cc1,inactive
6,O=c1[nH]c2ccccc2n2c(-c3ccccc3)nnc12,2.82 µM (active)
7,COc1ccccc1OCCCn1c(-c2ccc(Cl)cc2)nc2ccccc2c1=O,inactive
8,O=C(c1cccc(F)c1)N1CCC2(CC1)CCN(c1ccccc1)CC2,inactive
9,Cc1ccc(Cc2c(-c3ccco3)nc3ccc(Cl)cn23)cc1,22.4 µM (active)
10,CC[N+]1(CCOC(=O)C(O)(c2ccccc2)c2ccccc2)CCCCC1,inactive
11,NCCCCC(N)C(=O)O (configuration not stated),inactive
12,Cn1c(=O)c(-c2ccccc2)nc2cnc(N3CCNCC3)nc21,inactive
13,O=C(c1cnccn1)N1CCC[C@@]2(CCN(Cc3ccncc3)C2)C1,inactive
14,CCCC[C@H]1C(=O)N(c2ccccc2)N(c2ccc(O)cc2)C1=O,inactive
15,CC1(C)NC(=O)N(CC(=O)Nc2ccc(-c3ccccc3)cc2)C1=O,inactive
16,O=C(Nc1cccc(F)c1)N1CC2(CCN(C(=O)c3csnn3)CC2)C1,inactive
17,COc1ccc(C(=O)N2CCC[C@@]3(CCN(C(=O)NC(C)C)C3)C2)cc1,inactive
18,O=C(/C=C/c1cccc(F)c1)NC1CC1,inactive
19,CC(=O)N1CCC2(CCCN(c3ncccn3)C2)CC1,inactive
20,Clc1ccc(-c2nc3sccn3c2C=NOCc2ccc(Cl)c(Cl)c2)cc1,inactive
21,CO[C@H]1C[C@@H](O[C@@H]2[C@@H](C)O[C@@H](O[C@@H]3/C(C)=C/CC4C[C@@H](C[C@]5(C=C[C@@H](C)[C@H](C6CCCCC6)O5)O4)OC(=O)[C@@H]4C=C(C)[C@@H](O)[C@H]5OC/C(=C\C=C\[C@@H]3C)[C@]54O)C[C@H]2OC)O[C@@H](C)[C@@H]1O,inactive
22,C[C@]12CCC3[C@@H](CCC4=CC(=O)CC[C@@]43C)C1CCC2OC(=O)CCc1ccccc1 (some centres not stated),inactive
23,FCOC(C(F)(F)F)C(F)(F)F,inactive
24,CC(=O)N1CCC2(CCCN(Cc3ccc(C#N)cc3)C2)CC1,inactive

row,Compound,Potency
1,COc1cccc(Nc2ncc3ncc(=O)n(C4CC4)c3n2)c1,inactive
2,O=c1c2ccccc2nc(-c2ccccc2)n1-c1ccccn1,inactive
3,O=C(c1csnn1)N1CCC[C@@]2(CCN(Cc3nccs3)C2)C1,inactive
4,COc1ccc(NC(=O)N2CC3(CCN(C(C)=O)CC3)C2)cc1,inactive
5,COc1ccc(-n2c(-c3ccc(OC)c(OC)c3)n[nH]c2=S)cc1,3.98 µM (active)
6,c1csc(CN2CC3(CCNCC3)C2)n1,inactive
7,COc1ccc(OC)c([C@H](O)CNC(=O)CN)c1,inactive
8,NNc1nnc(Cc2ccncc2)c2ccccc12,inactive
9,CCCc1c2oc(C(=O)O)cc(=O)c2cc2c(=O)cc(C(=O)O)n(CC)c12,inactive
10,COCC(=O)N1CCC2(CCCN(c3ccccc3)C2)CC1,inactive
11,O=P1(N(CCCl)CCCl)NC(OO)CCO1 (configuration not stated),inactive
12,COc1cc(C[C@H](C)N)c(OC)cc1Br,inactive
13,O=C(O)CCCCC(=O)O,inactive
14,CC(C)=CCN1CC[C@@]2(C)c3cc(O)ccc3C[C@H]1[C@@H]2C,inactive
15,CC(=O)OCC(=O)[C@@]1(O)CC[C@@H]2[C@H]3CCC4=CC(=O)C=C[C@]4(C)[C@]3(F)[C@@H](O)C[C@@]21C,inactive
16,O=S(=O)(O)C(F)(F)C(F)(F)C(F)(F)C(F)(F)F,inactive
17,CC[C@]1(C)CC(=O)NC1=O,inactive
18,CCCCCCCCCCCCCCCCO,inactive
19,COc1ccc(S(=O)(=O)NCC(c2ccc(N(C)C)cc2)N2CCCC2)cc1 (configuration not stated),inactive
20,Cc1cc(-c2csc(N)n2)c(C)n1-c1ccccc1,inactive
21,CC(C)NC(=O)N1CC[C@@]2(CCCN(C(=O)c3cccc(F)c3)C2)C1,inactive
22,O=C(c1csnn1)N1CCC2(CCN(Cc3nccs3)CC2)CC1,inactive
23,CCCC(=O)O[C@]1(C(=O)COC(=O)CC)CC[C@@H]2[C@@H]3CCC4=CC(=O)CC[C@]4(C)[C@H]3[C@@H](O)C[C@@]21C,inactive
